A selection: hits, their analogues and other compounds. The true share with any hit is near 1.7%.
HDAC3 inh: blocks human histone deacetylase 3. O15379. recombinant HDAC3, fluorogenic peptide/trypsin coupled, fluorescence. inhibition, % at 8.3 µM. hit rate 0.15% among 320,000; in the data active = inhibition above about 26%, passing the limit was not always enough
LANA-H2A inh: blocks KSHV LANA binding to histone H2A/H2B | Q9QR71 | AID 2629 | inhibition, % (no concentration beside the values) | hit rate 0.6% among 320,000 | cell-free LANA-H2A/H2B peptide, fluorescence polarization; in the data active = inhibition mostly above about 10%, no sharp cut-off; inactive = mostly below about 6.7%
Target sequence (Q9QR71 whole entry, looked up): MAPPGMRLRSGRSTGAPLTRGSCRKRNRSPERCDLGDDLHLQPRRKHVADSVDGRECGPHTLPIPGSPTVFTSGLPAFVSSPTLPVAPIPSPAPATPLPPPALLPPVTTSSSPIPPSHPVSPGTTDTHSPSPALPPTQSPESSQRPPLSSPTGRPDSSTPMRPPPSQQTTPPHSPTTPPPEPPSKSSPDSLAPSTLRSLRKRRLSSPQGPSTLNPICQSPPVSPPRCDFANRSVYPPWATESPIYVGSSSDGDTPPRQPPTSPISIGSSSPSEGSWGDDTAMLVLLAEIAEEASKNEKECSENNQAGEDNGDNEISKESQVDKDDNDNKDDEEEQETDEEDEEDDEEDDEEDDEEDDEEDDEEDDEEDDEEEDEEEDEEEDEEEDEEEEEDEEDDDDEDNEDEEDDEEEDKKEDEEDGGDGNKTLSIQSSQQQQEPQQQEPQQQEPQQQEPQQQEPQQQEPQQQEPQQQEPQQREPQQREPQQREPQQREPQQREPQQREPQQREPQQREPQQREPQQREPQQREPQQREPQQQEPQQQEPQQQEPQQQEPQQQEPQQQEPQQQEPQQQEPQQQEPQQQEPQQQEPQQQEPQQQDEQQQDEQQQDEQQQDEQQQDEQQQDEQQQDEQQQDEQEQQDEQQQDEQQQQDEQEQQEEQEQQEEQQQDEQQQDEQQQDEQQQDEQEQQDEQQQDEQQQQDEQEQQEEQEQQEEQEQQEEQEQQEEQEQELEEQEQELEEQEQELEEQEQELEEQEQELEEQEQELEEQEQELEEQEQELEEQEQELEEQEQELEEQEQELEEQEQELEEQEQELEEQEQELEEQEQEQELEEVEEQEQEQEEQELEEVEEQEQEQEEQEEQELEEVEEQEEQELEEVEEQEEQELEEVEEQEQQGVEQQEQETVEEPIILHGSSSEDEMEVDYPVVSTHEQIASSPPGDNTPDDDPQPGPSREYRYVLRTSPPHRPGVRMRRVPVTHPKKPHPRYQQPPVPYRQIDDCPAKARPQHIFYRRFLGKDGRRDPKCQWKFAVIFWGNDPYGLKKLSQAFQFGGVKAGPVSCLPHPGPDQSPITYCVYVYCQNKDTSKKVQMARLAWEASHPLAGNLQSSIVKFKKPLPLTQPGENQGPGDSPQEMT
Fh CTSL1 inh: cathepsin L1 inhibition, PFM18AAP counter-screen. recombinant F. hepatica cathepsin L1, Z-Leu-Arg-MCA fluorescence. inhibition, % at 5.96 µM. hit rate 0.49% among 300,000;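 active = inhibition above the mean of all tested compounds plus 3 SD, set per screening campaign, cut at about 17% in these data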;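 note: 0% = plate median of test compound wells and 100% = 1 µM Z-Phe-Ala-diazomethylketone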
HTR2A ag: agonists of mouse serotonin 5-HT2A receptor (HTR2A) | P35363 | AID 624169 | hit rate 0.66% among 360,000 | CHO-K1 mHTR2A beta-arrestin complementation, luminescence; percent of 30 µM serotonin response | activation, % at 7.6 µM;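 active = activation above a run cutoff, the mean activation of all tested compounds plus 3 SD, cut at about 14% in these data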;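 note: 0% = plate median of compound wells and 100% = 30 µM serotonin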
Active calls of the source: *; i = inactive; / = no result given; + = active, no number.

SMILES | HDAC3 inh | LANA-H2A inh | Fh CTSL1 inh | HTR2A ag
C=CCN(c1ccccc1OC)S(=O)(=O)c1cccc(C(=O)OCC(=O)c2c(N)n(C)c(=O)n(C)c2=O)c1 | / | / | / | 3
Cc1cccc(-n2nnnc2SCC(=O)NCC2(N3CCOCC3)CCCCC2)c1C | 3 | + | / | -1
CC(C)OC(=O)N(C)C[C@H]1OCc2cn(nn2)CCCC(=O)N([C@H](C)CO)C[C@@H]1C | / | / | / | 7
NC(=S)N/N=C/c1cccc(/C=N/NC(N)=S)c1 | 9 | 1 | 18* | 6
CC(OC(=O)CNC(=O)c1ccc(Cl)c(Cl)c1)C(=O)N1CCOCC1 (configuration not stated) | 1 | 0 | 25* | 2
CCOC(=O)c1ccc2ncc(C(=O)OCC)c(NCCN(C)C)c2c1 | -1 | -7 | 66* | 5
COc1ccc(CCNC(=O)c2cnc3n(c2=O)CCS3)cc1OC | 10 | 2 | 41* | -1
C=C(C)C(=O)OC1(C(F)(F)F)Oc2cc(C)ccc2NC1=O (configuration not stated) | 29* | 1 | -26 | 0
CCN(CC)C(=O)C1c2ccccc2Oc2ccccc21 | -7 | 14* | 1 | -1
CSc1nc(-c2ccco2)nn1C(=O)c1ccccc1 | 97* | -1 | 1 | 4
CC(=O)Nc1ccc(S(=O)(=O)NCCc2c[nH]c3ccc(C)cc23)cc1 | 1 | 4 | / | -4
CC(=O)c1cccc(NC(=S)NC(=O)c2ccc(C)cc2Cl)c1 | 1 | 36* | -1 | 3
COc1cccc(C(=O)N/N=C/c2ccc(OC3CSC3)cc2)c1 | 7 | 46* | 1 | 0
COc1ccc(C(C)C)cc1-c1cncc(NC(C)=O)n1 | / | / | / | 3
COc1ccc(CN(CCC(c2ccccc2)c2ccc(OC(C)C)cc2)C(=O)CCl)cc1OC (configuration not stated) | 11 | -7 | 36* | 8
Cc1cnc(NC(=O)c2ccc(-c3ccc([N+](=O)[O-])cc3)o2)s1 | -4 | 8 | / | 1
Cc1cc(C)n(CC(=O)NC2C(=O)N3C(C(=O)O)=C(CSc4nnc(C)s4)CSC23)n1 (configuration not stated) | 2 | -6 | 2 | 3
Cc1cccc(C(=O)O)c1NC(=O)Cc1cccc2ccccc12 | 3 | 1 | -3 | -2
O=C1NC(=NCc2ccccc2)NC1(c1ccccc1)c1ccccc1 | / | / | / | -5
Cc1ccccc1CS(=O)(=O)c1nnc([C@H](CC(C)C)NC(=O)OC(C)(C)C)o1 | 38* | -4 | 82* | -7
C#CCNC(=O)C[C@@H]1C[C@@]2(C(=O)OCC)CCCC=C2N(Cc2ccccc2)C1=O | / | / | / | 0
CCc1ccc(C(=O)N/N=C/c2ccc(Cl)cc2Cl)nc1 | 8 | 40* | 1 | /
O=C(CSc1ncn[nH]1)CSc1ncn[nH]1 | 37* | -1 | -2 | 3
COc1cc(C(=O)O/N=C2\C=CC(=O)C(C)=C2)cc(OC)c1OC | 62* | 1 | 6 | -2
COc1ccccc1CNC(=O)COC(=O)c1cc(=O)c2ccccc2o1 | 4 | 17* | / | 3
SMILES | HDAC3 inh | LANA-H2A inh | Fh CTSL1 inh | HTR2A ag
COc1ccc(N(CC(=O)Nc2cccc(N(C)S(C)(=O)=O)c2)S(=O)(=O)c2ccc(F)cc2)cc1 | -1 | 152* | 5 | -7
Cc1ccc(NC2=C(Cl)C(=O)c3ccccc3C2=O)cc1 | -3 | -234 | 5 | -1
N/C(=N\OC(=O)C1CCCCC1)c1cccc([N+](=O)[O-])c1 | 2 | 15* | -3 | 3
CCNC(=O)C(CC(C)C)NC(=O)C(CO)NC(=O)C1CCC(=O)N1 (configuration not stated) | 1 | -2 | 1 | 0
COc1ccc2ccccc2c1/C=N/NC(=O)c1cccc(C)c1 | -5 | 1 | 18* | -3
N#CC(c1nc2ccccc2nc1N1CCCC1)S(=O)(=O)c1ccccc1 (configuration not stated) | -38 | 17* | 0 | 8
CC(=O)c1cccc(N2Cc3ccccc3C2=NC(=O)CCl)c1 | 2 | -3 | 77* | 5
O=C(COC(=O)Cn1cnc2ccccc21)Nc1cccc(S(=O)(=O)N2CCOCC2)c1 | 7 | 2 | -8 | -2
COc1ccc(NC(=O)CCC(=O)N2CCC(c3ccccc3)=N2)cc1S(=O)(=O)N1CCCCC1 | / | / | / | 2
COc1ccc2c(c1)C(C1=C(O)CC(C)(C)CC1=O)C1=C(CC(C)(C)CC1=O)O2 (configuration not stated) | 7 | 4 | -5 | 5
Cn1c(=O)[nH]c(=O)c2c1nc(N1CCCCC1)n2CC(O)COc1ccc([N+](=O)[O-])cc1 (configuration not stated) | -1 | 1 | 7 | 4
O=C1c2ccccc2C(=O)N1Cc1nc2ccccc2o1 | 13 | 5 | -2 | -3
COc1ccc(C(=O)C(OC(=O)CNC(=O)c2ccco2)c2ccccc2)cc1 (configuration not stated) | -3 | 2 | 33* | 9
Cc1ccc2[nH]c(C(=O)N3CCN(C=O)CC3)cc2c1 | 7 | 13 | -4 | 3
Nc1nc(-c2ccccc2)c(-c2ccccc2)o1 | -3 | 29* | -1 | 5
COc1ccc(N2C(=NC(=O)c3ccc(Br)cc3)SC3CS(=O)(=O)CC32)cc1 (configuration not stated) | -6 | 3 | / | -3
CC1CCCC(C)N1/N=C/c1ccc(Cl)cc1 (configuration not stated) | 6 | 5 | -1 | 3
COCCNC(=O)C1(C)CCCN(C(=O)c2ccc3snnc3c2)C1 (configuration not stated) | / | / | / | 10
CC(=O)Nc1ccc2c(COC(=O)CC3Sc4ccccc4NC3=O)cc(=O)oc2c1 (configuration not stated) | -14 | -7 | -60 | -1
COc1ccc(C(=O)NCc2nnc(SCC(=O)NO)n2Cc2ccccc2)cc1 | 91* | -4 | -12 | 0
O=C(NCC(c1ccco1)N1CCN(c2ccccc2F)CC1)c1cccs1 (configuration not stated) | -11 | -2 | -5 | 10
CCN(Cc1ccncc1)Cc1nc(-c2ccc(C(=O)OC)cc2)no1 | 2 | 9.6* | -3 | 4
CN(CC(=O)Nc1cccc(F)c1)C(=O)c1ccc(C2SCCS2)cc1 | 59* | -14 | -19 | -3
COc1cccc(/C=C/C(=O)OCC(=O)c2ccc(C)c(C)c2)c1OC | -7 | 20* | / | 0
Cc1cccc(C)c1OCc1nnc(SCC(=O)Nc2ccccc2F)o1 | -2 | 0 | 12 | 5
SMILES | HDAC3 inh | LANA-H2A inh | Fh CTSL1 inh | HTR2A ag
CCC(NC(=O)C1C2C=CC(C2)C1C(=O)O)c1ccc(C)cc1 (configuration not stated) | 0 | 104* | -10 | 0
CN=c1scc(-c2cccs2)n1/N=C/c1ccc(O)c(O)c1O | 3 | 8 | 3 | 2
Cc1cc(=O)oc2cc(OC(C)C(=O)NCC3CCC(C(=O)O)CC3)ccc12 (configuration not stated) | -4 | -1 | 1 | 5
Cc1cc(O)c(S(=O)(=O)c2ccccc2)c(C)c1NS(=O)(=O)c1ccccc1 | 3 | 3 | -4 | -7
CCCCN(C(=O)c1nn(C)c(=O)c2ccccc12)c1c(N)n(CC(C)C)c(=O)[nH]c1=O | 1 | -3 | / | 4
O=C(Nc1ccccc1Cl)c1cccc(NC(=O)c2cccs2)c1 | -7 | 38* | / | 1
CC(C)(C)c1cc(S(=O)(=O)CCc2ccncc2)cc(C(C)(C)C)c1F | -4 | -4 | 1 | 2
CCCCc1ccc(Nc2nc(N3CCOCC3)nc(N3CCOCC3)n2)cc1 | -2 | 21* | 2 | 2

Bioassay records: PubChem, several laboratories
